These results are taken from the supplement of paper PMC6607015.

What all share (conditions): compound concentration in added solution (µM; 5 µl added to 20 µl cells): 10; 18 h
For assay [1], the system named is A431. In words: LBPA endosome anti-LBPA integrated intensity (sum per cell), Z-score; higher = more LBPA staining. A digest of the protocol:
(§1)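 Per-cell integrated LBPA or filipin intensity, whole-cell or within LBPA endosomes, is expressed as Z-scores normalised in AcuityXpress. HeLa MZ or A431 cells, 3,500 per well in 20 µl, sat on 5 µl of 10 µM compound solution in duplicate 384-well imaging plates for 18 h. They were then fixed in 4% PFA, stained, imaged in four 20× fields per well and segmented using MetaXpress.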

Assay [2] concerns HeLa MZ. The description is as above. A digest of the protocol: as §1
Assay [3] deals with A431. The assay is described as follows: whole-cell filipin (free cholesterol) integrated intensity, Z-score; higher = more cholesterol staining. Put shortly: as §1
Assay [4] has as its system HeLa MZ. The description is as above. A digest of the protocol:
as §1

Assay [5] relates to A431. In words: filipin (cholesterol) integrated intensity within LBPA endosomes, Z-score; higher = more cholesterol in LBPA endosomes. A digest of the protocol:
as §1

Assay [6] relates to HeLa MZ. The assay is described as above. A digest of the protocol:
as §1

Where a name gives a salt, the structure may show the parent alone.

In the case of `Clc1ccc(Cn2c(CN3CCCC3)nc3ccccc32)cc1` [Clemizole hydrochloride], the “LBPA endosome anti-LBPA integrated intensity (z-score)” value was determined as 0.145 in assay [1] and 0.955 in assay [2]. Moreover, the “whole-cell filipin (z-score)” value in assay [3] was 0.228; in assay [4], -0.285. Also, the figures for the “filipin (z-score)” value in assay [5] and in assay [6] were 0.0324 and -0.147, respectively.
With `Nc1nnc(-c2cccc(Cl)c2Cl)c(N)n1` [Lamotrigine], the results for the “LBPA endosome anti-LBPA integrated intensity (z-score)” value in assay [1] and in assay [2] were -0.222 and 1.64, respectively. Besides, the “whole-cell filipin (z-score)” value in assay [3] came out at 0.954; in assay [4], 3.15. Further, the “filipin (z-score)” value in assay [5] is -0.396; in assay [6] it was -0.375.
Turning to `CCN(CC)C(=S)SSC(=S)N(CC)CC` [Disulfiram], the “LBPA endosome anti-LBPA integrated intensity (z-score)” value in assay [2] is 0.205. For the same compound, the “whole-cell filipin (z-score)” value in assay [4] came to 0.0194. For the same compound, in assay [6], the “filipin (z-score)” value was -0.407.
`CN(Cc1cnc2nc(N)nc(N)c2n1)c1ccc(C(=O)N[C@@H](CCC(=O)O)C(=O)O)cc1` [Methotrexate]: the “LBPA endosome anti-LBPA integrated intensity (z-score)” value in assay [1] is -0.383. Moreover, the “whole-cell filipin (z-score)” value in assay [3] was 0.354. The “filipin (z-score)” value in assay [5] was -0.754.
With `CC(COc1ccccc1)NC(C)C(O)c1ccc(O)cc1` (configuration not stated) [Isoxsuprine hydrochloride], the “LBPA endosome anti-LBPA integrated intensity (z-score)” value in assay [1] is -0.187; in assay [2], 0.869. In addition, the “whole-cell filipin (z-score)” value in assay [3] is -0.214; in assay [4], -0.465. The “filipin (z-score)” value in assay [5] is -0.444; in assay [6] it was -0.378.
In the case of `CC(=O)OCC(CCn1cnc2cnc(N)nc21)COC(C)=O` [Famciclovir], the “LBPA endosome anti-LBPA integrated intensity (z-score)” value is -0.437 in assay [1] and -0.227 in assay [2]. Besides, the “whole-cell filipin (z-score)” value in assay [3] is -0.465; in assay [4], -0.311. Further, the “filipin (z-score)” value in assay [5] was -0.431; in assay [6] it was -0.386.
On to `CN1CCCC(CC2c3ccccc3Sc3ccccc32)C1` (configuration not stated) [Metixene hydrochloride], for which the entries for the “LBPA endosome anti-LBPA integrated intensity (z-score)” value in assay [1] and in assay [2] were 3.73 and 1.25, respectively. In addition, the entries for the “whole-cell filipin (z-score)” value in assay [3] and in assay [4] were 0.301 and -0.563, respectively. Besides, the “filipin (z-score)” value in assay [5] was found to be 3.15; in assay [6], 1.94.
Regarding `COc1cc([C@@H]2c3cc4c(cc3[C@@H](O[C@@H]3O[C@@H]5CO[C@@H](C)O[C@H]5[C@H](O)[C@H]3O)[C@H]3COC(=O)[C@H]23)OCO4)cc(OC)c1O` [Etoposide], in assay [1], the “LBPA endosome anti-LBPA integrated intensity (z-score)” value was -0.699. In addition, the “whole-cell filipin (z-score)” value in assay [3] came out at 2.27. Further, the “filipin (z-score)” value in assay [5] is -0.718.
For the compound `O=C1NCCN1CCN1CCC(c2cn(-c3ccc(F)cc3)c3ccc(Cl)cc23)CC1` [Sertindole], the “LBPA endosome anti-LBPA integrated intensity (z-score)” value in assay [2] is 0.384. For the same compound, in assay [4], the “whole-cell filipin (z-score)” value is -0.48. Further, the “filipin (z-score)” value in assay [6] was 2.2.
Take `C1CCC(C(CC2CCCCN2)C2CCCCC2)CC1` (configuration not stated) [Perhexiline maleate]: in assay [2], the “LBPA endosome anti-LBPA integrated intensity (z-score)” value is -0.192. For the same compound, in assay [4], the “whole-cell filipin (z-score)” value stood at 0.438. In assay [6], the “filipin (z-score)” value turned out to be 2.62.
Regarding `CC(C)(Sc1cc(C(C)(C)C)c(O)c(C(C)(C)C)c1)Sc1cc(C(C)(C)C)c(O)c(C(C)(C)C)c1` [Probucol], the figures for the “LBPA endosome anti-LBPA integrated intensity (z-score)” value in assay [1] and in assay [2] were -0.46 and -0.408, respectively. Moreover, the “whole-cell filipin (z-score)” value was -0.766 in assay [3] and -0.622 in assay [4]. The “filipin (z-score)” value in assay [5] was -0.482; in assay [6], -0.445.
On to `CC(C)(C)CC(C)(C)c1ccc(OCCOCC[N+](C)(C)Cc2ccccc2)cc1` [Benzethonium chloride], for which the “LBPA endosome anti-LBPA integrated intensity (z-score)” value in assay [2] stood at 1.55. Also, the “whole-cell filipin (z-score)” value in assay [4] was -0.53. In addition, in assay [6], the “filipin (z-score)” value amounted to 0.517.
For `CN1CCN(CCCN2c3ccccc3Sc3ccc(Cl)cc32)CC1` [Prochlorperazine dimaleate], the “LBPA endosome anti-LBPA integrated intensity (z-score)” value was 2.82 in assay [1] and 1.36 in assay [2]. Further, the “whole-cell filipin (z-score)” value in assay [3] is 0.00438; in assay [4] it was -0.198. The entries for the “filipin (z-score)” value in assay [5] and in assay [6] were 1.66 and 1.98, respectively.
With `Nc1ccc(S(=O)(=O)Nc2ncccn2)cc1` [Sulfadiazine], the “LBPA endosome anti-LBPA integrated intensity (z-score)” value in assay [1] is -0.494; in assay [2], -0.985. Further, the “whole-cell filipin (z-score)” value in assay [3] was -0.718; in assay [4] it was -0.987. Further, the “filipin (z-score)” value in assay [5] is -0.481; in assay [6], -0.62.
For `CN[C@H]1CC[C@@H](c2ccc(Cl)c(Cl)c2)c2ccccc21` [Sertraline], the “LBPA endosome anti-LBPA integrated intensity (z-score)” value in assay [2] was -0.719. Moreover, the “whole-cell filipin (z-score)” value in assay [4] was determined as 0.938. Moreover, in assay [6], the “filipin (z-score)” value stood at 3.15.
As for `COC(=O)Nc1nc2cc(C(=O)c3ccc(F)cc3)ccc2[nH]1` [Flubendazol], in assay [1], the “LBPA endosome anti-LBPA integrated intensity (z-score)” value is -0.354. Further, the “whole-cell filipin (z-score)” value in assay [3] is -0.303. Besides, the “filipin (z-score)” value in assay [5] is -0.305.
